# Screening data as filed in PubChem.
# Compounds with a hit are over-represented: about 0.38% of the library has one in this group of screens.
# EPAC1 agonist: qHTS for Agonist of cAMP-regulated guanine nucleotide exchange factor 3 (EPAC1): primary screen; EPAC1 agonist qHTS, biochemical assay; response scale: 100% = response to 6.5 mM cAMP; AID 720707, 2013; Potency, µM (highest dose often 154 µM), without a hit: at the highest dose activation, actives largely listed as activators; Rap guanine nucleotide exchange factor 3 (Homo sapiens), O95398; 0.073% of 360,000 active; further: nearly all actives have a fitted effect of over 60% in size
#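 EPAC1 100 nM, Rap1B–BODIPY-GDP 250 nM, unlabeled GDP 50 uM; compound titration; 5 min RT; kinetic read ex480/em540 at 5-min intervals ×30 min; data normalized to 6.5 mM cAMP agonist control.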
# EPAC2 ag: qHTS for Agonist of cAMP-regulated guanine nucleotide exchange factor 4 (EPAC2): primary screen | Rap guanine nucleotide exchange factor 4 (Homo sapiens), Q8WZA2 | EPAC2 activation, biochemical qHTS; response scale: 100% = 6.5 mM cAMP response | Potency, µM (highest dose often 154 µM), inactives show at the top dose activation, hits mostly activators | 0.079% of 360,000 active | AID 720711, 2013; further: nearly all actives have a fitted effect of over 50% in size
# Target sequence (Q8WZA2 whole entry, looked up): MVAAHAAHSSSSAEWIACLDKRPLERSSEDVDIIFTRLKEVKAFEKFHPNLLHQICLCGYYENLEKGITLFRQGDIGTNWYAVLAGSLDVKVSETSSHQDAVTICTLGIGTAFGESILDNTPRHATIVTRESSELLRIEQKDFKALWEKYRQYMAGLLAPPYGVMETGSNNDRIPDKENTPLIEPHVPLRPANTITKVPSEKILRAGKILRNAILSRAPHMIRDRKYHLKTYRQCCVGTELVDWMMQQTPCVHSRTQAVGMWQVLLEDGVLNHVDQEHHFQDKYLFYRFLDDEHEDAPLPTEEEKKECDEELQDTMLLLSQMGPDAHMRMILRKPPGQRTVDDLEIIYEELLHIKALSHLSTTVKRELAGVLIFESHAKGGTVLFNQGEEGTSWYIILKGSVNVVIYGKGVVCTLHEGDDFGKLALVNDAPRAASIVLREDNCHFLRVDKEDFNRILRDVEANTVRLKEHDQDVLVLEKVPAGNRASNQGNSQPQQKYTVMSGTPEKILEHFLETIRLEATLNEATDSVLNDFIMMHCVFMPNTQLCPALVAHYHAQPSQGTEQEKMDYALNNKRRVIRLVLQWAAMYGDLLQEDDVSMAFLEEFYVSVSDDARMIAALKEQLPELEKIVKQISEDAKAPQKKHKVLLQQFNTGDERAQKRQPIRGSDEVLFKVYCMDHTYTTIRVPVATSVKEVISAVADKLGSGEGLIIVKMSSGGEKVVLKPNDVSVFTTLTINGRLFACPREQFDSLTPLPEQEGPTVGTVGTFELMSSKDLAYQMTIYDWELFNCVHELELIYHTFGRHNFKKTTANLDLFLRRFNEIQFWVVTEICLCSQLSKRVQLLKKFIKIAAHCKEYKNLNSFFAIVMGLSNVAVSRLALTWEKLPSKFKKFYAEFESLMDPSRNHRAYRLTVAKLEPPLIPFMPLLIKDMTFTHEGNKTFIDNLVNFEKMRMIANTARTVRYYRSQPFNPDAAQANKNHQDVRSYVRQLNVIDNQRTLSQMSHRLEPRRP
#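 Readout is BODIPY fluorescence (480 nm excitation, 540 nm emission), which falls as labeled GDP is exchanged off Rap1B. EPAC2 at 100 nM acted on 250 nM RAP1B-BODIPY-GDP with 50 uM GDP present.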
# EPAC1 antag: qHTS for Antagonist of cAMP-regulated guanine nucleotide exchange factor 3 (EPAC1): primary screen; Rap guanine nucleotide exchange factor 3 (Homo sapiens), O95398; EPAC1 GEF assay, Rap1b-BODIPY-GDP exchange fluorescence; Potency, µM (series often up to 115 µM), inactives show at the highest dose activity change, negative = inhibition, hits mostly inhibitors; 0.14% of 360,000 active; AID 720709, 2013;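 further: plate controls were vehicle for no effect and positive control for full effect; nearly all actives have a fitted effect of over 50% in size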
# EPAC2 antagonist: qHTS for Antagonist of cAMP-regulated guanine nucleotide exchange factor 2 (EPAC2): primary screen. Rap guanine nucleotide exchange factor 4 (Homo sapiens), Q8WZA2. EPAC2 GEF exchange of Rap1B-BODIPY-GDP, fluorescence. Potency, µM (doses to about 114 µM), without a hit: at the highest dose activity, negative = inhibition, hits mostly inhibitors. 0.18% of 360,000 active; further: on the % scale 0 is the no-effect control and ±100 the full control effect; nearly all actives have a fitted effect of over 45% in size
# The depositor's hits bear a star; ? = inconclusive. The call rests on the fitted dose curve; in most records, active means well fitted curve in the direction sought with a large enough effect; inconclusive means small, poorly fitted or top-dose-only effect, or another doubt; inactive means no such curve, though single readings can be large; an effect the other way counts as inactive or inconclusive. Potency means the concentration at half of the fitted maximal effect.
SMILES,EPAC1 agonist,EPAC2 ag,EPAC1 antag,EPAC2 antagonist
COC(=O)C[C@@H]1OC[C@H](C)N1S(=O)(=O)c1ccc(C)cc1,4%,9%,-2%,2%
CN(c1ccccc1)c1ccc(/C=C(\CCC(=O)O)c2nc3ccccc3s2)cc1[N+](=O)[O-],15%,1%,?,79µM*
Oc1ccc(N=Cc2ccc(-c3cccs3)s2)cc1,18%,25%,32µM*,?
CCc1oc2ccccc2c1C(=O)c1cc(Br)c(O)c(Br)c1,-11%,-11%,?,10µM*
COc1ccc(C2(c3ccc(OC)cc3)NC(=O)N(CC(=O)N3CCOCC3)C2=O)cc1,4%,5%,-7%,1%
Cc1cc2c(C)nc(N/N=C/c3ccc(F)cc3)nc2o1,-20%,11%,40µM*,17%
Cc1ccc(S(=O)(=O)Oc2cccc(/C=N/Nc3ccc(C(=O)O)cc3)c2)cc1,1%,-1%,2%,56µM*
CC12CCC3c4ccc(OCC(=O)O)cc4CCC3C1CCC2=O (stereo not drawn),11%,0%,-1%,-6%
Cc1cc(NS(=O)(=O)c2ccc(NC(=O)COc3c(C)cc(Br)cc3C)cc2)no1,-1%,-8%,-4%,18µM*
CCc1cccc(CC)c1N1C(=O)C2=C(SCCCS2)C1=O,100µM*,112µM*,-2%,-7%
O=C1c2ccccc2-c2onc3ccc(NCCCn4ccnc4)c1c23,100µM*,-86%,335%,406%
COc1cc(C2C=C(c3cccs3)Nc3ncnn32)cc(OC)c1OC (stereo not drawn),100µM*,24%,82%,120%
COc1cc(/C=N/Nc2ccc(Cl)c(C(=O)O)c2)ccc1OC(=O)c1ccco1,-13%,-6%,?,-1%
COc1ccccc1CCC(=O)OCC(=O)Nc1cc(C)nn1-c1ccccc1,100µM*,6%,-11%,2%
COC(=O)C1(Cc2ccccc2)NC(c2ccc(F)cc2)C2C(=O)N(C)C(=O)C21 (stereo not drawn),-8%,7.9µM*,11%,-2%
CC(C)(C)c1nnc(NS(=O)(=O)c2cc(Cl)ccc2Cl)s1,3%,7%,-17%,-17%
COc1ccccc1N(CC(=O)Nc1cc(C)on1)S(=O)(=O)c1ccc(Cl)cc1,-2%,4µM*,-4%,-12%
CCOC(=O)/C=C(\C)Sc1cc(O)c2ccccc2c1O,-2%,7%,?,45µM*
CCC1CCCCN1CCCNC(=O)CCC(=O)N1CC(C)Oc2ccccc21 (stereo not drawn),-16%,10%,25µM*,18%
COc1ccc(N)c2c1C(=O)c1ccccc1C2=O,-3%,-3%,3%,-18%
Cc1ccc(/C=C2/SC(=S)N(c3ccc(S(=O)(=O)Nc4nccs4)cc3)C2=O)cc1,9%,4%,?,-11%
CC(=O)Nc1cccc(/C(C)=N/Nc2ccc(S(=O)(=O)Nc3ccccc3C(=O)O)cc2[N+](=O)[O-])c1,-14%,-5%,50µM*,?
Clc1ccc(-c2cc3ccccc3nc2N2CCCC2)cc1,17%,8%,-3%,6%
CC1=C(C(=O)OCc2ccccc2)C(c2ccc(C(C)(C)C)cc2)NC(=O)N1CCCCCC(=O)O (stereo not drawn),-6%,-10%,-16%,16µM*
O=C(O)c1ccccc1NS(=O)(=O)c1ccc(N/N=C/c2cccc(O)c2O)c([N+](=O)[O-])c1,-12%,-6%,25µM*,-26%
O=C1S/C(=C\C=C\c2ccco2)C(=O)N1c1ccc(O)cc1,5%,4%,-27%,0%
N#C/C(=C\c1ccc(C(=O)O)cc1)c1nc2sc3c(c2c(=O)[nH]1)CCCC3,32µM*,56µM*,206%,158%
CC1(Cc2cccc(F)c2)C(=O)Nc2ccc(-c3cccnc3)cc21 (stereo not drawn),-18%,5%,-8%,?
CN(CC(=O)Nc1ccc(Cl)c(C(F)(F)F)c1)C(=O)c1ccc2c(c1)OCCO2,79µM*,1%,-13%,-13%
O=C(O)CN1C(=O)/C(=C\c2cc(Br)ccc2OCc2ccc(F)cc2)SC1=S,7%,1%,?,?
